Laboratory results from PubChem BioAssay (NCI).
This is part of a sample that, as a whole, favours compounds with a hit. Of some 83,000 tested, about 20% had one in any assay.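 Values shown are percent growth following 48 h exposure of cells in 96-well plates to a single concentration of compound; below 10 was considered active.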 Active and inactive are the calls of the source.

Tests used:
Test in all cases: NCI-60 one-dose screen, 48 h (100 = growth as untreated, 0 = no growth, -100 = all killed)
Details in all cases: 10 µM unless noted
DU-145 prostate = test system: DU-145 prostate
K-562 leukemia = test system: K-562 leukemia
MALME-3M melanoma = test system: MALME-3M melanoma
MDA-MB-231 breast = test system: MDA-MB-231 breast
RXF 393 renal = test system: RXF 393 renal
SF-268 CNS = test system: SF-268 CNS
SF-295 CNS = test system: SF-295 CNS
SF-539 CNS = test system: SF-539 CNS
UACC-257 melanoma = test system: UACC-257 melanoma
HCT-15 colon = test system: HCT-15 colon
HT29 colon = test system: HT29 colon
SNB-75 CNS = test system: SNB-75 CNS
SNB-19 CNS = test system: SNB-19 CNS
U251 CNS = test system: U251 CNS
PC-3 prostate = test system: PC-3 prostate
SK-MEL-5 melanoma = test system: SK-MEL-5 melanoma
UACC-62 melanoma = test system: UACC-62 melanoma
LOX IMVI melanoma = test system: LOX IMVI melanoma
SK-MEL-28 melanoma = test system: SK-MEL-28 melanoma

Measured: growth

S=C(Cc1ccc2c(c1)CCCC2)N1CCOCC1
inactive: DU-145 prostate 104% | K-562 leukemia 107% | MALME-3M melanoma 85.6% | MDA-MB-231 breast 103% | RXF 393 renal 115% | SF-268 CNS 101% | SF-295 CNS 104% | SF-539 CNS 99.6% | UACC-257 melanoma 91.5% | HCT-15 colon 101% | HT29 colon 87.9% | SNB-75 CNS 95.1% | SNB-19 CNS 102% | U251 CNS 95.6% | PC-3 prostate 97.8% | SK-MEL-5 melanoma 102% | UACC-62 melanoma 95.9% | LOX IMVI melanoma 93.2% | SK-MEL-28 melanoma 102%

COC(=O)/C=C1\S/C(=N\NS(=O)(=O)c2ccc(C)cc2)N(c2ccccc2)C1=O
inactive: DU-145 prostate 105% | K-562 leukemia 84.5% | MALME-3M melanoma 110% | MDA-MB-231 breast 109% | RXF 393 renal 111% | SF-268 CNS 98% | SF-295 CNS 105% | SF-539 CNS 100% | UACC-257 melanoma 99.5% | HCT-15 colon 98.7% | HT29 colon 117% | SNB-75 CNS 83.8% | SNB-19 CNS 97% | U251 CNS 102% | PC-3 prostate 96.4% | SK-MEL-5 melanoma 100% | UACC-62 melanoma 95.2% | LOX IMVI melanoma 98.7% | SK-MEL-28 melanoma 104%

CCN(CCNc1ccc(C)c2sc3ccccc3c(=O)c12)CC(C)(C)O
inactive: DU-145 prostate 95.7% | MALME-3M melanoma 89.1% | MDA-MB-231 breast 78% | RXF 393 renal 74.7% | SF-268 CNS 83.3% | SF-539 CNS 78.9% | UACC-257 melanoma 95.9% | HCT-15 colon 28.8% | HT29 colon 39.2% | SNB-75 CNS 73.7% | SNB-19 CNS 78% | U251 CNS 49.7% | PC-3 prostate 71.4% | SK-MEL-5 melanoma 75.9% | UACC-62 melanoma 53.6% | LOX IMVI melanoma 54.4% | SK-MEL-28 melanoma 79.6%
active: K-562 leukemia -34.5% | SF-295 CNS -17.6%

COCCc1ccc(OCC(O)CNC(C)C)cc1 (centres undefined)
inactive: DU-145 prostate 109% | K-562 leukemia 101% | MALME-3M melanoma 97.5% | MDA-MB-231 breast 101% | RXF 393 renal 128% | SF-268 CNS 104% | SF-295 CNS 101% | SF-539 CNS 106% | UACC-257 melanoma 96.3% | HCT-15 colon 102% | HT29 colon 98.9% | SNB-75 CNS 90.4% | SNB-19 CNS 105% | U251 CNS 98.2% | PC-3 prostate 96.6% | SK-MEL-5 melanoma 108% | UACC-62 melanoma 113% | LOX IMVI melanoma 96.6% | SK-MEL-28 melanoma 98.9%

CC(C)(C)OC(=O)Nc1ccc2c(c1)C(NC(=O)Nc1cccc(C#N)c1)CC(C)(C)O2 (centres undefined)
active: SK-MEL-5 melanoma -5.57%
inactive: DU-145 prostate 71.6% | K-562 leukemia 23.3% | MALME-3M melanoma 39% | MDA-MB-231 breast 68.8% | RXF 393 renal 72.4% | SF-268 CNS 53.4% | SF-295 CNS 31.9% | SF-539 CNS 66.8% | UACC-257 melanoma 27.2% | HCT-15 colon 34.2% | HT29 colon 55% | SNB-75 CNS 71.8% | SNB-19 CNS 52.4% | U251 CNS 32.7% | PC-3 prostate 30.5% | UACC-62 melanoma 34.6% | LOX IMVI melanoma 26.9% | SK-MEL-28 melanoma 74.7%

CC1SC(c2ccc(OCc3ccccc3)cc2)N(NC(=O)C(O)(c2ccccc2)c2ccccc2)C1=O (centres undefined)
active: SF-295 CNS -20.7%
inactive: DU-145 prostate 89.6% | K-562 leukemia 40.9% | MALME-3M melanoma 72.3% | MDA-MB-231 breast 76.5% | RXF 393 renal 51.4% | SF-268 CNS 71.4% | SF-539 CNS 74.4% | UACC-257 melanoma 78.3% | HCT-15 colon 60.9% | HT29 colon 38.1% | SNB-75 CNS 77.5% | SNB-19 CNS 69.3% | PC-3 prostate 30.1% | SK-MEL-5 melanoma 94.9% | UACC-62 melanoma 63.7% | LOX IMVI melanoma 58.9% | SK-MEL-28 melanoma 78.2%

O=C(NCCc1ccc(O)c(O)c1)C12CC3CC(CC(C3)C1)C2
inactive: DU-145 prostate 101% | K-562 leukemia 92.6% | MALME-3M melanoma 107% | MDA-MB-231 breast 85.5% | RXF 393 renal 101% | SF-268 CNS 89.6% | SF-295 CNS 128% | SF-539 CNS 80.4% | UACC-257 melanoma 98.8% | HCT-15 colon 91.8% | HT29 colon 102% | SNB-75 CNS 82% | SNB-19 CNS 98.5% | U251 CNS 101% | PC-3 prostate 73.5% | SK-MEL-5 melanoma 96% | UACC-62 melanoma 90.3% | LOX IMVI melanoma 89.1% | SK-MEL-28 melanoma 104%

COc1nc2c(c(=O)n1C)CN(c1ccccc1)C(=O)CN2C
inactive: DU-145 prostate 66.3% [100 µM] | K-562 leukemia 55.2% [100 µM] | MALME-3M melanoma 74.3% [100 µM] | MDA-MB-231 breast 47.5% [100 µM] | RXF 393 renal 60.4% [100 µM] | SF-268 CNS 63.4% [100 µM] | SF-295 CNS 50.7% [100 µM] | SF-539 CNS 60.8% [100 µM] | UACC-257 melanoma 73.6% [100 µM] | HCT-15 colon 52.7% [100 µM] | HT29 colon 62.3% [100 µM] | SNB-75 CNS 45% [100 µM] | SNB-19 CNS 57.4% [100 µM] | U251 CNS 62.6% [100 µM] | PC-3 prostate 37.7% [100 µM] | SK-MEL-5 melanoma 48.4% [100 µM] | UACC-62 melanoma 43.9% [100 µM] | LOX IMVI melanoma 70.3% [100 µM] | SK-MEL-28 melanoma 90.4% [100 µM]

CCOC(=O)c1c(/C=C/C(=O)O)nc2ccccc2c1/C=C/c1ccccc1
inactive: DU-145 prostate 14.2% | K-562 leukemia 23.9% | MALME-3M melanoma 51.4% | MDA-MB-231 breast 57.5% | RXF 393 renal 11.3% | SF-268 CNS 40.7% | SF-295 CNS 73.6% | SF-539 CNS 19.8% | UACC-257 melanoma 49.6% | HCT-15 colon 23.9% | HT29 colon 49.9% | SNB-75 CNS 15% | SNB-19 CNS 61.1% | U251 CNS 51.2% | PC-3 prostate 53.5% | SK-MEL-5 melanoma 53.7% | UACC-62 melanoma 45.5% | LOX IMVI melanoma 28.1% | SK-MEL-28 melanoma 45.8%

CCOC(=O)c1c2ncccc2n2c(=O)n(-c3ccccc3C)nnc12
inactive: DU-145 prostate 142% | K-562 leukemia 86.4% | MALME-3M melanoma 145% | MDA-MB-231 breast 104% | RXF 393 renal 107% | SF-268 CNS 117% | SF-295 CNS 105% | SF-539 CNS 91.8% | UACC-257 melanoma 91.7% | HCT-15 colon 100% | HT29 colon 112% | SNB-75 CNS 84% | SNB-19 CNS 105% | U251 CNS 105% | PC-3 prostate 122% | SK-MEL-5 melanoma 84% | UACC-62 melanoma 95.3% | LOX IMVI melanoma 86.5% | SK-MEL-28 melanoma 157%

c1ccc(-c2nc([P+](c3ccccc3)(c3ccccc3)c3ccccc3)c(N3CCOCC3)o2)cc1
active: MALME-3M melanoma 4.6% | MDA-MB-231 breast -14.8% | RXF 393 renal -4.62% | SF-295 CNS 0.0601% | SF-539 CNS 6.52% | UACC-257 melanoma -9.47% | HT29 colon 0.225% | SNB-19 CNS 8.73% | PC-3 prostate 6.1% | SK-MEL-5 melanoma -93.1% | UACC-62 melanoma -37.1% | LOX IMVI melanoma 4.66%
inactive: DU-145 prostate 18.6% | K-562 leukemia 10.4% | SF-268 CNS 18.3% | HCT-15 colon 79.3% | U251 CNS 10.1% | SK-MEL-28 melanoma 21.9%

CC/C=C\C/C=C\C[C@H](O)C/C=C1/C(=O)C=C[C@@H]1C/C=C\CCCC(=O)O
active: U251 CNS -27.9% | UACC-62 melanoma -43.4% | LOX IMVI melanoma -10.1%
inactive: DU-145 prostate 35.4% | K-562 leukemia 10.5% | MALME-3M melanoma 47% | MDA-MB-231 breast 25.6% | RXF 393 renal 68.5% | SF-268 CNS 53.9% | SF-295 CNS 86.2% | SF-539 CNS 32.7% | UACC-257 melanoma 31.3% | HCT-15 colon 48% | HT29 colon 12.6% | SNB-75 CNS 80.7% | SNB-19 CNS 44.3% | SK-MEL-5 melanoma 20.7% | SK-MEL-28 melanoma 17.5%

COC(=O)c1c2c(c(C)[n+]([O-])c1C)C(=O)C(NCc1ccc(F)c(Cl)c1)=CC2=O
inactive: DU-145 prostate 36.2% | RXF 393 renal 36.2% | SF-295 CNS 39% | SK-MEL-28 melanoma 57.9%
active: K-562 leukemia 5.87% | MALME-3M melanoma -93.5% | MDA-MB-231 breast 2.68% | SF-268 CNS 9.33% | SF-539 CNS 3.31% | UACC-257 melanoma -69.3% | HCT-15 colon 8.29% | HT29 colon 5% | SNB-19 CNS 7.17% | U251 CNS -20.4% | PC-3 prostate 5.89% | SK-MEL-5 melanoma -71.6% | UACC-62 melanoma -42% | LOX IMVI melanoma 9.57%

O=C(/C=C/c1ccco1)c1ccc(Nc2nc(Nc3ccc(F)cc3)nc(Nc3ccc(Cl)cc3)n2)cc1
inactive: DU-145 prostate 77% | K-562 leukemia 67.4% | MALME-3M melanoma 75.1% | MDA-MB-231 breast 55.1% | RXF 393 renal 35.6% | SF-268 CNS 80.2% | SF-295 CNS 65.4% | SF-539 CNS 102% | UACC-257 melanoma 101% | HCT-15 colon 78.5% | HT29 colon 61.8% | SNB-75 CNS 62.5% | SNB-19 CNS 107% | U251 CNS 73.2% | PC-3 prostate 72.7% | SK-MEL-5 melanoma 73.8% | UACC-62 melanoma 81.7% | LOX IMVI melanoma 74.7% | SK-MEL-28 melanoma 60.3%

Cc1ccc(-c2cc(-c3ccccc3C)[nH]c(=O)c2C#N)s1
inactive: DU-145 prostate 104% | K-562 leukemia 85.6% | MALME-3M melanoma 111% | MDA-MB-231 breast 84.8% | RXF 393 renal 92% | SF-268 CNS 95.8% | SF-295 CNS 99.2% | SF-539 CNS 91.5% | UACC-257 melanoma 107% | HCT-15 colon 90.5% | HT29 colon 122% | SNB-75 CNS 71.6% | SNB-19 CNS 88.5% | U251 CNS 91.2% | SK-MEL-5 melanoma 89.8% | UACC-62 melanoma 75.5% | LOX IMVI melanoma 82.8% | SK-MEL-28 melanoma 110%

COc1cc(C2CC(c3ccc(Nc4ccnc5cc(Cl)ccc45)cc3)=NN2C=O)cc(OC)c1OC (centres undefined)
inactive: DU-145 prostate 66.4% | K-562 leukemia 26% | MALME-3M melanoma 25.2% | MDA-MB-231 breast 85.8% | RXF 393 renal 83.6% | SF-268 CNS 90.1% | SF-295 CNS 75.2% | SF-539 CNS 73.2% | UACC-257 melanoma 60.1% | HCT-15 colon 48.8% | SNB-75 CNS 75.7% | SNB-19 CNS 82% | U251 CNS 44.6% | PC-3 prostate 80.6% | SK-MEL-5 melanoma 37.3% | UACC-62 melanoma 46.3% | SK-MEL-28 melanoma 22.4%
active: HT29 colon -37.3% | LOX IMVI melanoma 0.138%
